The source of these data is PubChem BioAssay AID686979 (National Center for Advancing Translational Sciences (NCATS), 2013).

Hit rate of the full screen: of about 420,000 compounds, about 50,000 (12%) were called active. Inconclusive results (about 26%) are left out. The full list was thinned out, with actives kept by preference. A number with no mark means an inactive call. The call rests on the fitted dose curve; in most records, active means well fitted inhibition curve with a large enough effect; inconclusive means small, poorly fitted or top-dose-only effect; inactive means flat fitted curve, though single readings scatter.
On the % scale 0 is the no-effect control and ±100 the full control effect; potency means the concentration at half of the fitted maximal effect.

The assay can be described thus: qHTS for Inhibitors of human tyrosyl-DNA phosphodiesterase 1 (TDP1): qHTS in cells in presence of CPT. Further: nearly all actives have a fitted effect of over 55% in size. As to conditions: chicken DT40 Tdp1-/-;hTDP1 cells + 20 nM CPT, ATP luminescence, 48 h; series mostly up to 46.2 µM; activity change, negative = growth inhibition: at the top concentration. In a few lines:
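Cell growth measured by CellTiter-Glo luminescence after a minimum 48 h, 37 C compound exposure with 20 nM CPT in Tdp1-knockout DT40 cells stably expressing hTDP1, seeded 400/well; qHTS titration format.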
A general note: In qHTS, concentration-response curves come from the screen itself.
On to `COC(=O)C1NN=C(C(=O)c2ccc(Br)cc2)C1c1cccc(Br)c1` (stereo not given), for which the “activity change, negative = growth inhibition” value was 6.78%.
`Oc1ccc2ccccc2c1C=Nc1ccccc1`: the “activity change, negative = growth inhibition” value is 1.22%.
Turning to `CCOc1cc(/C=N/O)ccc1OCc1ccccc1F`, the “activity change, negative = growth inhibition” value is 2.25%.
`O=C(c1cnccn1)N1CCC2(CCCN(Cc3ccccc3)C2)CC1`: the “activity change, negative = growth inhibition” value is 20.2%.
Still for that read-out and setting: as for `COc1ccccc1C(=O)COC(=O)CSCC(=O)Nc1cc(C)on1`, the figure is -16.7%; as for `CC(C)(C)OC(=O)N1CCC(C(=O)NNC(=O)c2ccc(Cl)cc2Cl)CC1`, -11.4%.
`CN(C)C(=O)c1nc2ccc(Cl)cn2c1CN1CCN(c2ncccn2)CC1`: the “activity change, negative = growth inhibition” value was -7.94%.
The same measure, in the same setting: the result for `ClC1(Cl)CC1CSc1ncn[nH]1` (stereo not given) reads 11%.
With `N#Cc1ccc(C(C(=O)NCc2ccccc2)n2c(=O)c(-c3ccco3)nc3ccccc32)cc1` (stereo not given), the Potency was 20.6 µM (active).
Take `COc1cc(NC(=O)CN(C)S(=O)(=O)c2ccc3nc(C)sc3c2)cc(OC)c1`: the “activity change, negative = growth inhibition” value was 4.15%.
Regarding `CC(=O)NCc1ccc(-c2csc(NC(=O)CCCc3nc4ccccc4c(=O)[nH]3)n2)cc1`, the “activity change, negative = growth inhibition” value is -23.3%.
In the case of `COCCCn1c(SCC(=O)Nc2oc(C)c3c(C)n[nH]c(=O)c23)nc2sc3c(c2c1=O)CCC3`, the “activity change, negative = growth inhibition” value is -19.5%.
With `O=C(Nc1cccc2ccccc12)c1onc2c1CCCC2`, the Potency was 10.3 µM (active).
Regarding `Cc1ccc(S(=O)(=O)NCC(=O)N(CC(=O)NC(C)(C)C)Cc2cccs2)cc1`, the “activity change, negative = growth inhibition” value was -4.73%.
`COc1ccc(CCC(=O)Nc2ccc(Cl)c(S(=O)(=O)N3CCOCC3)c2)cc1OC`: the Potency was 23.1 µM (active).
For `C[C@H](NC(=O)c1ccccc1)C(=O)OCC(=O)c1c[nH]c2ccccc12`, the “activity change, negative = growth inhibition” value was -21.6%.
With `COc1ccc(CC(=O)NCc2nnc(SCC(=O)Nc3nccs3)n2C)cc1`, the “activity change, negative = growth inhibition” value was -10.1%.
Turning to `CCOC(=O)Cn1c2c(c(-c3ccccc3OC)cc1=O)CCCC2`, the “activity change, negative = growth inhibition” value is 5.73%.
Take `Cc1cccc(NC(=O)c2nnn(-c3cccc(C(F)(F)F)c3)c2N)c1`: the “activity change, negative = growth inhibition” value is -0.269%.
`O=C(NC1(C(F)(F)F)NC(=O)N(Cc2cccnc2)C1=O)c1ccccc1Cl` (stereo not given): the “activity change, negative = growth inhibition” value is -1.49%.
On to `CCOc1c(Br)cc(/C=C2\C(=O)N(CCC#N)N=C2C)cc1OC`, for which the Potency is 20.6 µM (active).
In the case of `CC(C)=CCc1c(O)c(CC=C(C)C)c2occ(-c3ccc(O)cc3)c(=O)c2c1O`, the Potency is 18.4 µM (active).
With `CCCCn1c(N)c(N(CCC(C)C)C(=O)COC(=O)c2ccc(CC)cc2)c(=O)[nH]c1=O`, the “activity change, negative = growth inhibition” value is -20.8%.
Consider `CNS(=O)(=O)c1ccc(N2CCCC2=O)c([N+](=O)[O-])c1`, for which the “activity change, negative = growth inhibition” value was 21.4%.
Same read-out and setting: the result for `Cc1ccnc(NC(=O)CCC(=O)N(CC(=O)NCc2ccccc2)Cc2ccco2)c1` reads 37.5%.
As to `COC(=O)c1cnc(Nc2cc(C)ccc2OC)c2ccccc12`, the “activity change, negative = growth inhibition” value was 1.61%.
The same measure, in the same setting: the result for `CC(=O)N1CCN(C(=O)C2(NC(=O)Nc3ccc(C)cc3)CCCCC2)CC1` reads 14.9%.
Take `Cc1cc(C(=O)NC2CCN(Cc3ccccc3)CC2)n[nH]1`: the “activity change, negative = growth inhibition” value is 1.51%.
With `CCN(CC)S(=O)(=O)c1ccc(N2CCOCC2)c(NC(=O)C2COc3ccccc3O2)c1` (stereo not given), the Potency was 18.4 µM (active).
For `C=CCN1C(=NC(=O)COc2ccccc2)SC2CS(=O)(=O)CC21` (stereo not given), the “activity change, negative = growth inhibition” value was -2.8%.
Same read-out and setting: the result for `CCCCn1c(N)c(N(CC)C(=O)c2ccccc2C(F)(F)F)c(=O)[nH]c1=O` reads 3.08%; that for `Cc1ccccc1NC(=O)CSC1=NCCN1`, -29.2%.
Consider `Cc1cc[n+](C2CCCCC2)cc1`, for which the Potency was 15.8 µM (active).
As for `COc1cc(S(=O)(=O)N2CCN(C(=O)C3CC3)CC2)ccc1NC(C)=O`, the “activity change, negative = growth inhibition” value was -6.15%.
`O=C(c1ccc(Cl)nc1)N1CCN(S(=O)(=O)c2ccc3c(c2)OCCO3)CC1`: the “activity change, negative = growth inhibition” value was -29.3%.
For the compound `C=CCn1c(SCc2ccc(C(=O)NCCO)cc2)nc2ccccc2c1=O`, the “activity change, negative = growth inhibition” value was -9.74%.
For `CCOc1ccc(OCCSc2nc3ccccc3n2CC(=O)O)cc1`, the “activity change, negative = growth inhibition” value is -13.1%.
In the case of `CC1(C)C2CCC1(CS(=O)(=O)NCCc1c[nH]c3ccccc13)C(=O)C2` (stereo not given), the “activity change, negative = growth inhibition” value was -2.02%.
The same measure, in the same setting: as for `CCSc1sc(CC)cc1C=O`, the figure is -12.7%; as for `CCCCSc1nc2ccccc2[nH]1`, -15.7%; as for `COc1ccccc1C(=O)Nc1ccc(Nc2ccccc2)cc1`, 22.7%.
On to `CC1=C(C(N)=O)C(c2ccc(Br)cc2)n2ncnc2N1` (stereo not given), for which the “activity change, negative = growth inhibition” value is 35.2%.
`COC(=O)c1sc2ncccc2c1-n1c(C)ccc1C`: the “activity change, negative = growth inhibition” value was -15.9%.
For `O=C1CC(C(=O)O)NC(=S)N1` (stereo not given), the “activity change, negative = growth inhibition” value is 31.6%.
Turning to `Cc1ccc2nc(/C(C#N)=C/c3ccc(-c4ccc(C(=O)OC(C)C)cc4)o3)[nH]c2c1`, the Potency is 7.31 µM (active).
Take `COCCCNC(=O)Cc1ccc(-n2c(C)nc3cccnc32)cc1`: the “activity change, negative = growth inhibition” value was -15.6%.
In the case of `Cc1nn(-c2ccccc2)c2sc(C(=O)N(Cc3ccco3)C(C)C(=O)NC(C)(C)C)cc12` (stereo not given), the Potency was 13 µM (active).
For the compound `CN(C(=O)c1ccccc1)c1nccnc1C#N`, the “activity change, negative = growth inhibition” value is 19.1%.
Same read-out and setting: as for `CCOC(=O)c1cnn2c(SC)ncnc12`, the figure is -17.6%.
`CCOc1ccc(CCNC(=O)COC(=O)c2ccc(F)c(S(=O)(=O)N3CCOCC3)c2)cc1OCC`: the “activity change, negative = growth inhibition” value is 7.66%.
